Shiga inhibitor: inhibitors of Shiga toxin in Vero cells; inhibition, % at 38.7 µM; Vero cells, Shiga toxin protein synthesis inhibition reporter; 9.2% of 290,000 active; AID 2315; in the data active = inhibition mostly above about 28%, no sharp cut-off; inactive = mostly below about 43%; also: 0% is about no effect
VACV Venus inh: inhibitors of vaccinia virus (Venus reporter); Vaccinia virus Venus reporter expression, fluorescence; Potency, µM (titrated, usually from 36.5 µM), inactives show at the highest dose activity change, negative = inhibition, most hits filed as inhibitors; 0.46% of 330,000 active; calls by dose curve; tested in A549 cells; also: potency is read from the fitted curve at half-maximal effect; % is scaled to controls: 0 for no effect and ±100 for the full control effect; nearly all actives have a fitted effect of over 30% in size
Marburg entry inh: Marburg virus entry inhibition | Marburg virus pseudotyped entry inhibition, cell reporter | Potency, µM (top dose mostly 37.8 µM), without a hit: top-dose activity change, negative = inhibition, most hits filed as inhibitors | 1.8% of 300,000 active; calls by dose curve; tested in HEK293 cells; also: potency is read from the fitted curve at half-maximal effect; % is scaled to controls: 0 for no effect and ±100 for the full control effect
Cycloheximide cs: affects cycloheximide protein synthesis inhibition readout, counter-screen; cell reporter, cycloheximide protein synthesis inhibition counterscreen; max response, %; 12% of 300,000 active; in the data active = max response mostly above about 13%, no sharp cut-off; inactive = mostly below about 14%; also: read at 38.3 µM for the half of the compounds with a filed dose; 0% is about no effect
VACV mCherry inh: vaccinia inhibition (mCherry reporter); Vaccinia virus mCherry reporter infection, fluorescence; Potency, µM (doses to about 36.5 µM), for the others: at the top dose activity change, negative = inhibition, usual class: inhibitors; 0.63% of 310,000 active; AID 720579; calls by dose curve; tested in A549 cells; also: potency is read from the fitted curve at half-maximal effect; % is scaled to controls: 0 for no effect and ±100 for the full control effect; nearly all actives have a fitted effect of over 35% in size
LASV entry inh: inhibitors of Lassa virus binding or cell entry | 1.2% of 300,000 active | Potency, µM (doses to about 37.9 µM), for the others: at the top dose activity change, negative = inhibition, actives largely listed as inhibitors | Lassa virus pseudotype entry inhibition, cell reporter | AID 540256; calls by dose curve; tested in HEK293 cells; also: potency is read from the fitted curve at half-maximal effect; % is scaled to controls: 0 for no effect and ±100 for the full control effect; nearly all actives have a fitted effect of over 50% in size
* = called active by the depositor; i = inactive; ? = inconclusive; nt = no result shown; + = active, no number; [ ] = dose if it differs, or a comment. Many of the other results were omitted from the sample, so hits are more common in it than they were.

SMILES	Shiga inhibitor	VACV Venus inh	Marburg entry inh	Cycloheximide cs	VACV mCherry inh	LASV entry inh
CN1c2ccc(Cl)cc2-c2nc(SCC(=O)NCc3ccc(F)cc3)ncc2S1(=O)=O	nt	0.1%	nt	nt	i	?
O=C(CC(=O)c1ccccc1O)c1cccc(F)c1	55.8*	0.0%	?	34.2*	-0.6%	?
O=C(Nc1ccncc1)c1sc2ccccc2c1Cl	71.8*	-17.1%	?	25.9*	-16.7%	-20.1%
Cc1ccccc1CSc1nc(-c2cccc(F)c2)nc2c1Cc1c(CO)cnc(C)c1O2	nt	-7.8%	nt	nt	-7.5%	15.7%[46.1 µM]
O=C(Nc1ccc2oc(-c3ccncc3)nc2c1)c1ccccc1	18.0	-5.8%	3.5%	6.2	i	-26.2%
CC(c1nccs1)N(C)C(=O)c1ccc(OC2CCN(CCc3ccccc3)CC2)cc1 (stereo not given)	-3.6	-21.0%	-16.1%	-2.4	-3.0%	7.5%
Cc1nc([N+](=O)[O-])c(Br)n1CC(=O)c1ccccc1	-15.8	2.24µM*	?	10.2	nt	-27.0%
O=C(/C=C1\C(=O)Nc2ccccc21)/C=C1\C(=O)Nc2ccccc21	48.3	nt	nt	14.9*	nt	nt
CCCCNC(=O)C1CCN(S(=O)(=O)c2cc(Br)cc3c2N(C(=O)CC)CC3)CC1	nt	-8.7%	14.2%[46.1 µM]	nt	-9.9%	3.2%[46.1 µM]
CCCCNC(=S)NNC(=O)c1ccncc1	-13.3	-6.5%	-0.9%[46.1 µM]	-4.7	i	25.3%[46.1 µM]
Cc1ccc2nc(-c3ccc(NC(=O)c4ccc(S(C)(=O)=O)cc4)cc3)sc2c1	nt	-10.9%[7.34 µM]	nt	nt	-9.1%[7.34 µM]	24.4%[46.1 µM]
CSCC[C@H](NC(=O)c1ccc(NC[C@@H](N)CS)cc1-c1ccccc1)C(=O)O	-9.2	nt	nt	-5.3	nt	nt
COc1ccc2nc(SCC(=O)N3CCCCCC3)c(C#N)cc2c1	86.9*	-4.3%	17.2%	14.6*	-3.9%	-2.7%
O=C(Nc1ccc2ccccc2c1)c1ccc(Cl)cc1Cl	31.7*	-9.7%	nt	26.0*	i	nt
N=c1c2c(-c3ccccc3)c(-c3ccccc3)oc2ncn1CCCN1CCOCC1	-9.1	nt	8.2µM*	-6.1	nt	?
Cc1scc(C(=O)N/N=C/c2ccco2)c1C	53.1*	nt	4.3%	29.3*	nt	-1.6%
Cc1nn(Cc2ccccc2)c(C)c1CCC(=O)O	34.4	-11.9%	3.0%	10.7	i	7.0%
Clc1ccc(-c2nc3ccccn3c2CN2CCOCC2)cc1	25.0*	nt	16.8%	20.5*	nt	15.8%
CC(NC(=O)OCc1ccccc1)C(=O)Oc1cc2oc(=O)cc(-c3ccccc3)c2cc1Cl (stereo not given)	-14.1	-4.5%	-13.3%	-4.2	-13.6%	6.7%
C/C(=N/NC(=O)c1cccs1)c1cccc(N)c1	87.9*	-0.4%	?	42.7*	i	6.1%[46.1 µM]
COc1ccc(C2=NN(c3ccc(C(=O)O)cc3)C(c3ccc(OC)c(OC)c3)C2)cc1 (stereo not given)	52.9*	0.4%	4.5%[46.1 µM]	38.6*	-11.1%	7.5%[46.1 µM]
Cc1ccc2nc(-c3ccc(NC(=O)CN4CCN(c5ccccn5)CC4)cc3)sc2c1	90.2*	-6.2%	?	28.6*	?	-18.6%
C=CCN1C(=O)[C@]2(O[C@H](C)CC3=CCCC32)c2c(Br)cccc21 (stereo not given in full)	nt	nt	2.0%[14.2 µM]	nt	nt	?
COC(=O)C1=C(C)N(C(C)C)C(=O)C1(NC(=O)c1ccccc1OC)C(F)(F)F (stereo not given)	nt	-10.2%	?	nt	-25.0%	4.2%[46.1 µM]
Cc1nn(-c2nc3ccccc3s2)c(N)c1-c1ccc(Cl)cc1	54.1*	2.1%	28.0%[46.1 µM]	33.0*	-13.9%	29.1%
SMILES	Shiga inhibitor	VACV Venus inh	Marburg entry inh	Cycloheximide cs	VACV mCherry inh	LASV entry inh
Cc1ccc(OCc2cc(C(=O)N3CCN(C4CCCC4)CC3)no2)cc1C	52.8*	-4.0%	?	41.7*	-9.2%	-3.4%
CC1=CC(C)(C)n2c(O)c(N=NC(N)=S)c3c(C)c(C)cc1c32	2.2	nt	nt	1.3	nt	nt
CCN(CC)S(=O)(=O)c1ccc(NC(=O)c2ccc(NS(C)(=O)=O)cc2)cc1	-5.7	-15.6%	8.2%	-2.4	?	-23.5%
OCC1CCN(Cc2nc(Cc3ccccc3Cl)no2)CC1	23.5	-6.2%	-0.5%[46.1 µM]	12.4*	-5.1%	-3.3%[46.1 µM]
O=c1c2ccccc2nc2c3ccccc3cnn12	78.2*	nt	nt	40.4*	nt	nt
O=C(NCc1c[nH]c2ccccc12)c1ccccc1	nt	4.5%	-0.1%[46.1 µM]	nt	-17.1%	18.3%[46.1 µM]
CC(=O)Nc1ccc2nc(C)n(Cc3ccc(Cl)cc3)c(=O)c2c1	53.4*	-24.2%	10.1%	28.4*	-9.2%	4.0%
Cc1cccc(C(=O)N/N=C/c2ccncc2)c1	5.7	nt	-6.9%	14.0*	nt	1.0%
CC(=O)Nc1ccc(-c2nc3ccc(NC(C)=O)cc3o2)cc1	79.0*	nt	nt	33.8*	nt	nt
CC(=O)n1cc(/C=N/NC(N)=S)c2ccccc21	-12.2	?	?	17.3	?	14.5%
CC(=O)Nc1ccc(S(=O)(=O)NC(CC(=O)NCCc2ccccc2)C(C)C)cc1 (stereo not given)	52.0	-5.5%	?	30.6*	-1.1%	-0.5%
CC(=O)Nc1ccc(N(C(=O)c2ccco2)C(C(=O)NC2CCCC2)c2ccncc2)cc1 (stereo not given)	-4.7	-2.8%	18.6%[46.1 µM]	-3.9	-16.2%	0.9%
CCOC(=O)c1ccc2c(c1)nc(COc1ccc3ccccc3c1)n2CC	-12.2	-14.8%	4.61µM*	-0.9	-29.4%	?
O=C(Nc1ccc([N+](=O)[O-])cn1)c1ccc(Br)o1	70.4	-18.8%	?	18.0*	i	0.4%
COC(=O)c1c(C)[nH]c(C(=O)OCc2csc(CC(=O)Nc3ccccc3C)n2)c1C	nt	-18.1%	10µM*	nt	-10.5%	-6.6%
O=C(CCSc1nccn1Cc1ccccc1)N1CCOCC1	+	-10.9%	7.6%	19.2*	i	2.9%
COC(=O)c1cc(C(=O)c2ccc(C(C)(C)C)cc2)c[nH]1	97.1*	-17.0%	-26.9%[46.1 µM]	32.2*	-27.9%	?
Cc1cccc(-n2ncc3c(NCc4cccnc4)ncnc32)c1	76.6*	?	nt	46.5*	-12.5%	nt
O[C@@H]1C[C@H](c2ccc(Cl)cc2)N(CC2CCCCC2)C[C@H]1n1cc(C2CC2)nn1	nt	-5.3%	nt	nt	-12.4%	nt
Cc1ccc(N=C2NC(=O)/C(=C/c3cn(C)c4ccccc34)S2)cc1C	-3.8	175.0%	?	-1.9	-12.3%	0.103µM*
Nc1ccccc1C(=O)N=Nc1[nH]c(N)c2ccccc12	16.2*	-25.1%	?	43.6*	-16.8%	?
O=C(Oc1cccc(/C=N/Nc2nc(N3CCOCC3)nc(N3CCOCC3)n2)c1)c1ccco1	-1.9	-14.4%	?	-4.4	-0.4%	0.3%
CCCc1cc(C(=O)NCc2cccnc2)no1	1.1	12.1%	nt	-1.1	-5.9%	nt
Cc1ccc(Nc2c(-c3ccccn3)nc3ccc(Br)cn23)cc1	nt	-18.8%	0.1%[46.1 µM]	nt	-7.8%	18.2%[46.1 µM]
NS(=O)(=O)c1ccc2nc(NC(=O)COc3ccc(Cl)cc3Cl)sc2c1	nt	-2.8%	nt	nt	5.4%	4.6%[46.1 µM]
O=C(Cc1cn2ccsc2n1)OCc1ccccc1	62.5*	18.2%	7.08µM*	26.7*	nt	5.01µM*
Cc1c(C(=O)N2CCCCCC2)c(S(=O)(=O)NCc2ccccc2)c(C)n1C	nt	-4.1%	nt	nt	-2.7%	27.1%[46.1 µM]
CCN(CC)S(=O)(=O)c1ccc(C)c(NC(=O)CNCc2ccccc2OC)c1	31.4	-14.7%	4.47µM*	0.5	-0.2%	?
COc1ccc(C(=O)N2CCCC(c3ccccc3)C2)cc1 (stereo not given)	-9.6	-25.4%	?	-1.8	?	4.47µM*
O=C(CN1CCCC1)Nc1ccc(OCc2ccccc2)cc1	27.1	?	nt	26.5*	?	nt

Bioassay records (PubChem)
